The source made the active and inactive calls. How the source made its calls: active means hit-call score of the fitted dose curve at least 0.9, where 1 is the maximum; inactive means score below 0.9.
biological target: human ZAP70 Tyrosine Kinase, ZAP70 (gene 7535) (UniProt P43403); assay: ERF_FR_ENZ_hZAP70: Eurofins (ERF) Enzymatic Radiometric [Km ATP] KinaseProfiler LeadHunter Assay for human ZAP70 Tyrosine Kinase
Experimental: ERF_FR_ENZ_hZAP70 is a biochemical, single-readout assay that uses extracted gene-proteins in a cell-free assay. Measurements were taken 0.25 hour after chemical dosing in a 96-well plate. See ZAP70 Human TK Kinase Enzymatic HTRF Assay [Km ATP], Cerep.ERF_FR_ENZ_hZAP70 is an assay component calculated from the ERF_FR_ENZ_hZAP70 assay. It is designed to measure enzyme activity using a type of enzyme reporter as detected by fluorescence intensity with HTRF technology.Data from the assay component ERF_FR_ENZ_hZAP70 was analyzed at the assay endpoint, ERF_FR_ENZ_hZAP70, in the positive analysis fitting direction relative to DMSO as the negative control and baseline of activity. Using a type of enzyme reporter, loss-of-signal activity can be used to understand changes in enzymatic activity as they relate to gene ZAP70. To generalize the intended target to other relatable targets, this assay endpoint is annotated to the kinase intended target family, where the subfamily is protein tyrosine kinase.
ZAP-70 (h) is incubated with 50 mM Tris pH 7.5, 0.1 mM EGTA, 0.1 mM Na3VO4, 0.1% […], 0.1 mg/mL poly(Glu, Tyr) 4:1, 10 mM MnCl2, 10 mM MgAcetate and [gamma-33P]-ATP (specific activity and concentration as required). The reaction is initiated by the addition of the Mg/ATP mix. […]

Sequence of human ZAP70 Tyrosine Kinase, ZAP70 (gene 7535) (P43403 whole entry, looked up): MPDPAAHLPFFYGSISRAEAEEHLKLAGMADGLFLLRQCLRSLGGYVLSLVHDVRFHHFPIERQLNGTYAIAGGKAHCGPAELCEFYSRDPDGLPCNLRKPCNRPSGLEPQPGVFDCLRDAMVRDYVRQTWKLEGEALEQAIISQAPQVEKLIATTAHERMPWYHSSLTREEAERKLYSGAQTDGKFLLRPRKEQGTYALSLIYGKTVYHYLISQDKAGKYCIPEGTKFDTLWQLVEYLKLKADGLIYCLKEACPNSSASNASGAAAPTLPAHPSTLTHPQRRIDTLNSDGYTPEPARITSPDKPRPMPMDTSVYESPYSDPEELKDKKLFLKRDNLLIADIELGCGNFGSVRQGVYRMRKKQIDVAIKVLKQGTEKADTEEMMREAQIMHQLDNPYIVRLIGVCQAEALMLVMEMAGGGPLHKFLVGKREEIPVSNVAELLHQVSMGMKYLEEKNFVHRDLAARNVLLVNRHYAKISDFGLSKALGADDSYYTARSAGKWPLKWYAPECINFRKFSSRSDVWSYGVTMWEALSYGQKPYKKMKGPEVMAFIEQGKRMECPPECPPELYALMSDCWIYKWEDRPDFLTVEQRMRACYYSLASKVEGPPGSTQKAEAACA

Row | Compound | outcome
1 | O=C(/C=C/c1ccc(O)cc1)CC(=O)/C=C/c1ccc(O)cc1 | inactive

— PubChem BioAssay AID2284139 (EPA ToxCast)
